According to PubChem BioAssay AID686979 (National Center for Advancing Translational Sciences (NCATS), 2013):
The whole screen tested about 420,000 compounds, of which about 50,000 (12%) were called active. Roughly 26% stayed inconclusive and do not appear here. This is one part of a sample in which actives are shown more often than they occur. Values without a mark were called inactive. The call rests on the fitted dose curve; in most records, active means well fitted inhibition curve with a large enough effect; inconclusive means small, poorly fitted or top-dose-only effect; inactive means flat fitted curve, though single readings scatter.

Assay: qHTS for Inhibitors of human tyrosyl-DNA phosphodiesterase 1 (TDP1): qHTS in cells in presence of CPT; further: nearly all actives have a fitted effect of over 55% in size
Conditions: chicken DT40 Tdp1-/-;hTDP1 cells + 20 nM CPT, ATP luminescence, 48 h; series mostly up to 46.2 µM; activity change, negative = growth inhibition: at the top concentration
How it was run: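 Cell growth measured by CellTiter-Glo luminescence after a minimum 48 h, 37 C compound exposure with 20 nM CPT in Tdp1-knockout DT40 cells stably expressing hTDP1, seeded 400/well; qHTS titration format.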
On the % scale 0 is the no-effect control and ±100 the full control effect; potency means the concentration at half of the fitted maximal effect.

Structure (SMILES)	activity change, negative = growth inhibition	Potency
CCc1nn(CCCC(=O)Nc2ccc(C)cc2C)c(=O)c2cc3occc3n12	-16.1%	–
CCn1c(N)c(Br)c(=O)[nH]c1=O	-19.5%	–
O=C(/C=C/c1ccccc1)N/C(=C/c1ccccc1)C(=O)Nc1ccccc1O	-12.3%	–
CCOc1ccc(OCC)c(NC(=O)c2cc(C)nc3c2c(C)nn3-c2cccc(Cl)c2C)c1	3.56%	–
O=C(NCc1ccc2c(c1)OCO2)c1c(-c2ccsc2)sc2ccccc12	–	14.6 µM (active)
COC(=O)c1ccc2nc(-c3cccc(Br)c3)c(Cc3ccccc3C(F)(F)F)n2c1	-1.17%	–
O=C(COc1ccc(Cl)cc1Cl)NCCCNC(=O)c1cnccn1	2.77%	–
CCOc1ccc2[nH]c(=S)sc2c1	–	18.4 µM (active)
COc1cc2nc(NCC(C)c3ccccc3)n3nc(-c4ccccc4)nc3c2cc1OC (centres undefined)	–	16.4 µM (active)
O=C(CSc1ncnc2c1oc1ccccc12)NC1CCCC1	-20.3%	–
O=P(O)(O)C(O)c1ccc2ccccc2c1 (centres undefined)	0.0947%	–
COCCNc1nc(NCc2ccc(NC(C)=O)cc2)c2sccc2n1	9.84%	–
CNC(=S)N/N=C/c1ccc(OCc2ccccc2)c(Br)c1	–	9.2 µM (active)
COCCCNC(=O)/C(C#N)=C/c1c(N2CCCCCC2)nc2ccccn2c1=O	3.95%	–
O=C(c1ccc(Oc2ccc(Cl)cc2)c([N+](=O)[O-])c1)N1CCCC1	–	13 µM (active)
CCCN(CC1CC1)C(=O)COC(=O)c1ccc(C)cc1O	6.29%	–
Nc1nnnn1/N=C/c1cc([N+](=O)[O-])ccc1O	-1.04%	–
CC(C)CCNC(=O)Cn1c(=O)oc2cc(S(=O)(=O)N3CC(C)CC(C)C3)ccc21 (centres undefined)	–	23.1 µM (active)
Cc1cc(=O)oc2c(C)c(OCC(=O)NCCc3ccc(S(N)(=O)=O)cc3)ccc12	-8.7%	–
CCCCCCCCCCCCCCCCO	-5.61%	–
O=C(Nc1ccc(Br)cn1)c1ccc([N+](=O)[O-])cc1Cl	-29.8%	–
O=C(NCc1cccnc1)c1cc(S(=O)(=O)N2CCOCC2)c(Cl)cc1Cl	4.04%	–
CN(CCc1ccccn1)C(=O)c1ccc(OC2CCN(Cc3ccccn3)CC2)cc1	-2.64%	–
C/C=C(\C)C(=O)OC1C(OC(=O)C2(C)OC2C)c2cc3ccc(=O)oc3cc2OC1(C)C (centres undefined)	14.7% [at 9.04 µM]	–
C#Cc1cc(N2CCN(C(=O)c3ccoc3)CC2)n2nc(-c3cccc(Cl)c3)cc2n1	–	7.31 µM (active)

Structure (SMILES)	activity change, negative = growth inhibition	Potency
CCOC(=O)N1CCN(Cc2nc3ccc([N+](=O)[O-])cc3c(=O)n2-c2cccc(OC)c2)CC1	-29.6%	–
O=C(c1ccc(F)cc1)N1CCC(n2nnc3ccccc32)CC1	1.92%	–
O=C(NNS(=O)(=O)c1ccc(Cl)cc1)C1CCN(Cc2ccccc2)CC1	-15.1%	–
O=C(CN1C(=O)COc2ccc(Cl)cc21)N1CCOCC1	14.1%	–
CC1(C)O[C@@H]2[C@H](O1)[C@@H](COS(=O)(=O)O)O[C@H]2n1ccc(=O)[nH]c1=O	3.71%	–
CC(C)(C)CN1C(=O)C(=O)NC[C@H]1Cc1cccc2ccccc12	-9.63%	–
CCOC(=O)N1CCN(C(=O)C(C)NC(=O)c2ccco2)CC1 (centres undefined)	-11.1%	–
CCOC(=O)CSc1nnc(CNc2ccc(F)cc2)o1	-0.543%	–
Cc1cc(C)nc(Nc2n[nH]c(-c3ccccc3N)n2)n1	-6.41%	–
Cc1ccc(NC(=O)NCC(c2cccnc2)N2CCOCC2)cc1 (centres undefined)	-6.59%	–
Cc1nn(CC(=O)NC2CCCCC2)c(=O)c2cccn12	14.8%	–
COc1ccccc1OCCOc1ccc(/C=C2\C(=N)N3N=C(C)SC3=NC2=O)cc1	5.82%	–
CCOC(=O)C1=C(COC(=O)[C@H](C)NS(=O)(=O)c2ccccc2F)NC(=O)NC1C (some centres undefined)	-18.8%	–
Cc1nnsc1C(=O)NCc1c(F)cccc1Cl	-1.82%	–
O=C(COC(=O)C1(c2ccc(F)cc2)CCCC1)N1CCNC1=O	-1.2%	–
Cc1cc(-n2cnc(-c3cn(C)nc3C)n2)no1	13.5%	–
COc1ccc(OC)c(S(=O)(=O)Nc2c(C)nn(C)c2C)c1	-1.71%	–
CC(NS(=O)(=O)c1ccc(Br)cc1)C(=O)NCC1CCCO1 (centres undefined)	-1.17%	–
COc1cc2c(cc1OC)C(c1ccncc1)CC(=O)N2 (centres undefined)	3.17%	–
COc1ccc(Cc2nc3ccc(C(=O)NCc4ccccc4C)cc3o2)cc1	–	20.6 µM (active)
CC(C)C[C@H](NC(=O)C1CC(=O)N(c2ccc3c(c2)OCCO3)C1)C(=O)NC1CCCC1 (some centres undefined)	-1.7%	–
COC(=O)c1c(NC(=O)c2cc(=O)c3c(C)cc(C)cc3o2)sc2c1CCCC2	6.35%	–
COc1ccc2nc(SCC(=O)Nc3c(C)cc(C)cc3C)[nH]c2c1	-17.4%	–
COc1ccc(Nc2ccc([N+](=O)[O-])cn2)cn1	2.83%	–
COc1ccc(-c2cn3nc(N4CCC(C(=O)Nc5cccc(C)c5C)CC4)sc3n2)cc1	–	20.6 µM (active)

Structure (SMILES)	activity change, negative = growth inhibition	Potency
COCCN(CCOC)c1nc(N)c2c(N)nc3c(c2c1C#N)CC(=O)N3Cc1ccc(Cl)cc1	-6.53%	–
CCCCNC(=O)CCn1c(=O)c2ccccc2n(Cc2cc(C)ccc2C)c1=O	-3.9%	–
COc1ccc(C(=O)NC2CCN(C(=S)Nc3ccccc3)CC2)cc1	-2.64%	–
COc1ccc(C(=O)NCC(c2ccc(N(C)C)cc2)N2CCc3ccccc32)c(OC)c1 (centres undefined)	–	18.4 µM (active)
C[n+]1ccc(/C=C/c2c[nH]c3ccccc23)cc1	–	1.03 µM (active)
Cc1cn([C@H]2C[C@H](O)[C@@H](CNC(=O)[C@H](N)Cc3cccnc3)O2)c(=O)[nH]c1=O	9.28%	–
O=C(COc1ccc(Cl)cc1)Nc1ccc2c(c1)OCO2	1.5%	–
COc1cccc(-c2nnc(NC(=O)c3ccc(S(=O)(=O)N(CC(C)C)CC(C)C)cc3)o2)c1	–	3.66 µM (active)
CC1CCC2(CC1)NC(=O)N(CC(=O)c1ccc3c(c1)OCO3)C2=O (centres undefined)	4.95%	–
C#CC(C)(C)NC(=O)CSc1nc2c(c(=O)n(C)c(=O)n2C)n1CCCC	-13%	–
COc1ccc(C2CC(c3cccs3)=NN2C(=O)CSc2nnc(N)s2)cc1OC (centres undefined)	2.09%	–
COC(=O)N/N=C/c1c[n+]([O-])c2ccccc2[n+]1[O-]	-9.69%	–
COc1ccc(C)cc1Nc1n[n+](-c2ccccc2)c(-c2cccc(Cl)c2Cl)s1	–	13 µM (active)
O=C(NCc1ccccc1)C(c1cccnc1)N(C(=O)c1csnn1)c1ccc(F)cc1 (centres undefined)	-0.462%	–
CCN(CCCNC(=O)c1c(C)oc2ncn(CC(C)C)c(=O)c12)Cc1ccccc1	0.204%	–
O=C(OCc1ccccc1)c1ccc(O)cc1	-30.5%	–
O=C(c1ccco1)n1nc(-c2ccc(Cl)cc2)nc1NCc1ccccc1	–	18.4 µM (active)
CC(C)(C)c1cc[n+](-c2[nH]c(=O)sc2/C=N/N=C(\[O-])c2ccccc2)cc1	-15.9%	–
CCOc1ccc(C(=O)NCC(=O)N2CCCCCCC2)cc1OCC	4.15%	–
COc1ccccc1C(=O)CSc1cccc[n+]1[O-]	2.9%	–
O=C1C2CCCN2C(=O)N1CCCCN1CCN(c2cccc(C(F)(F)F)c2)CC1 (centres undefined)	-24.6%	–
Cc1cccc(-n2c(SCC(=O)Nc3cccc(S(=O)(=O)NC4=NCCCCC4)c3)nc3ccccc3c2=O)c1C	–	5.17 µM (active)
CCN(CC(=O)Nc1ccc(NC(C)=O)cc1)C(=O)C1CC(=O)N(Cc2ccc(C)cc2)C1 (centres undefined)	-13.7%	–
CC1CCCCN1CCCNc1ccc(C(CC(N)=O)NC(=O)c2ccccc2)cc1[N+](=O)[O-] (centres undefined)	8.16%	–
COc1ccc2nc(C)cc(Nc3cccc(C(=O)O)c3)c2c1	-14%	–

Structure (SMILES)	activity change, negative = growth inhibition	Potency
CN(C)NC(=O)C(NC(=O)c1ccc(N)cc1)C12CC3CC(CC(C3)C1)C2 (centres undefined)	1.22%	–
CCOc1ccccc1NC(=O)Cn1c(=O)n(Cc2ccccc2)c(=O)c2c(C)c(C(=O)N(C)C)sc21	-23.6%	–
Cc1ccc(Cl)cc1N(C)C(=O)C1CCCN(c2ncnc3onc(-c4ccc(F)cc4)c23)C1 (centres undefined)	–	7.31 µM (active)
CC(=O)Nc1ccc(NC(=O)CSc2ncnc3c2cnn3Cc2ccccc2)cc1	3.41%	–
O=[N+]([O-])c1ccc(C=NN=Cc2ccc([N+](=O)[O-])cc2)cc1	-3.28%	–
O=C(O)C(c1ccccc1)N1C(=O)/C(=C\c2ccc(-c3cccc(Cl)c3)o2)SC1=S (centres undefined)	-2.25%	–
COc1ccc2c(c1)C(=C(C#N)C#N)C(=O)N2CCc1ccccc1	–	3.66 µM (active)
C=CC[C@@H](CC(=O)NCCO)C(=O)N[C@H](C)COC(=O)[C@@H](CC=C)CC(=O)OC(C)(C)C	-17.2%	–
Oc1cccc(C2c3[nH]c4ccccc4c3CCN2Cc2cnn(-c3ccccc3)c2)c1 (centres undefined)	1.42%	–
NC(=O)c1oc2ccccc2c1NC(=O)CS(=O)(=O)c1ccccc1	-14.5%	–
COc1ccc2c(c1OC)C(=O)N(c1ccc(O)cc1)C2	-0.711%	–
COc1ccc(NC(=O)C(Br)C(C)C)cc1 (centres undefined)	1.83%	–
Nc1ccccc1C(=O)NC1CCCCNC1=O (centres undefined)	10.6%	–
Cc1ccc(OC(=O)c2ccccc2C(=O)OCC(F)(F)C(F)F)cc1	4.61%	–
COc1ccc(NC(=O)C2CCCN(S(=O)(=O)c3c(C)[nH]c(=O)[nH]c3=O)C2)c(OC)c1 (centres undefined)	20.1%	–
Cc1nc(N)[nH]c(=O)c1Oc1cccc(C(F)(F)F)c1	-5.81%	–
CCC1CN(S(=O)(=O)c2cc(-c3cc(C)no3)ccc2C)c2cc(C)ccc2O1 (centres undefined)	–	20.6 µM (active)
CCC(C)NC(=O)Cn1c(=O)n(-c2ccc(Cl)cc2)c(=O)c2c3c(sc21)CCCC3 (centres undefined)	-16.5%	–
Cc1cccc2c(=O)cc(CSc3ccccc3NC(=O)C(C)C)[nH]c12	-5.53%	–
COc1ccc(S(=O)(=O)NC(CC(=O)NCc2ccccc2OC)c2ccco2)cc1 (centres undefined)	-22.8%	–
CNC(=S)NNC(=O)c1cccn(Cc2ccccc2)c1=O	-4.14%	–
CCCCNC1(C#N)CCN(Cc2ccccc2)CC1	-6.58%	–
CC(=O)Nc1ccc(-c2csc(NC(=O)Nc3ccccc3)n2)cc1	–	3.66 µM (active)
Cc1ccc(N(CC(=O)NC2CCCCC2)C(=O)CCCC(=O)Nc2ccccn2)c(C)c1	-6.89%	–
